TSG101-PTAP inh: blocks PTAP/TSG101 interaction to inhibit HIV-1 budding | Q99816 | Fluorescence polarization, FITC-PTAP peptide / Tsg101 binding | Potency, µM (top dose mostly 115 µM), for the others: at the highest dose activity change, negative = inhibition, actives largely listed as inhibitors | 340,000 tested, under 10 active; active = well fitted inhibition curve with a large enough effect in the main read-out, with a control signal flat, not every such curve was filed as active; inconclusive = small, poorly fitted or top-dose-only effect, or effect the other way, or a change in a side signal; inactive = no such curve, though single readings can be large or run the other way; also: potency is read from the fitted curve at half-maximal effect; % of control where 0% means no effect
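Tsg101 binding domain (10 uM final) was mixed with compound and a FITC-labeled PTAP peptide (50 nM final) in HEPES pH 7.5 buffer with NaCl, Tween 20, EDTA and TCEP; fluorescence polarization was read after 20 min at r.t.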
S-ASM inh: inhibitors of human secretory acid sphingomyelinase. placental ASM, HMU-PC fluorogenic substrate, 60 min. Potency, µM (top dose mostly 57.5 µM), without a hit: top-dose activity change, negative = inhibition, most hits filed as inhibitors. 0.006% of 340,000 active; also: potency is read from the fitted curve at half-maximal effect
Target sequence (P17405 47-631 limits assumed): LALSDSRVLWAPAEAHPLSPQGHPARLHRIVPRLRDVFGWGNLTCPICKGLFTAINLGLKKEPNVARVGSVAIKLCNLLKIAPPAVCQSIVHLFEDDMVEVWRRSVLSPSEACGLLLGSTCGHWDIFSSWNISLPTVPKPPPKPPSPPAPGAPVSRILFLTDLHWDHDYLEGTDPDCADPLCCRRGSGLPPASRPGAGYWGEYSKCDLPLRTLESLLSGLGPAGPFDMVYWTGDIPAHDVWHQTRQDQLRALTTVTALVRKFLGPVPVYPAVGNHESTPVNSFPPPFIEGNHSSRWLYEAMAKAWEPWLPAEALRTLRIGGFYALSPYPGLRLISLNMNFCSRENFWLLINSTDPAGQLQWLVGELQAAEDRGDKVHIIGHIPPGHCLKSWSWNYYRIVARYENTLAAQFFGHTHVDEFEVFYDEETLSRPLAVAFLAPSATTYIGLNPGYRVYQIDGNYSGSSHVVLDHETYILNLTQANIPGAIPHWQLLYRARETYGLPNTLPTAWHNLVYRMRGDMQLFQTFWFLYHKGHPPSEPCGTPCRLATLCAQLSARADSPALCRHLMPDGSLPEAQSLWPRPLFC
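qHTS format. ASM enzyme prepared from human placenta hydrolyses the fluorogenic substrate HMU-PC0 (9 uM final) over 60 min at 37 °C after a 10 min compound preincubation.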
Vif-A3F inh: blocks the Vif interaction with APOBEC3F; HeLa A3F-eYFP + Vif (tagged APOBEC3F with the HIV-1 protein that degrades it), YFP fluorescence increase; Potency, µM (doses to about 46.1 µM), for the others: at the top dose activity, negative = active; 0.2% of 390,000 active; AID 602313; also: potency is read from the fitted curve at half-maximal effect; % of control where 0% means no effect; nearly all actives have a fitted effect of over 65% in size
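Fluorescence increase (Ex 488/Em 500-530) after overnight compound treatment at 37 deg C flags inhibition of Vif-driven A3F-eYFP loss in stable HeLa A3F-eYFP/Vif cells seeded overnight beforehand.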
Vif-APOBEC3G blk: blocks the Vif interaction with human APOBEC3G | Q9HC16 | HeLa A3G-eYFP + Vif (tagged APOBEC3G with the HIV-1 protein that degrades it), YFP fluorescence, overnight | Potency, µM (titrated, usually from 46.1 µM), inactives show at the highest dose activity, negative = active, most hits filed as inhibitors | 0.076% of 410,000 active; also: potency is read from the fitted curve at half-maximal effect; % is scaled to controls: 0 for no effect and ±100 for the full control effect; nearly all actives have a fitted effect of over 60% in size
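Read-out is eYFP fluorescence (Ex 488/Em 500-530) from Vif-expressing HeLa A3G-eYFP cells; more signal means A3G escaped Vif-mediated degradation. Cells plated overnight, compound pinned in, incubated overnight at 37 deg C.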
pAkt inh: inhibitors of Akt phosphorylation; Neuro2A IGF-stimulated pAkt S473 HTRF, 20 min; active compounds read low; activity change, % for hits at 50 µM; 0.32% of 360,000 active; in the data active = activity change below about -80%; inconclusive = mostly about -51% to -80%; also: % is scaled to controls: 0 for no effect and ±100 for the full control effect
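Neuro2A cells (4,500/well, DMEM with 0.5% FBS) were treated with compound at a single 50 µM final concentration, stimulated with 6 nM IGF for 20 min at 37 °C, and lysed. Phospho-Akt Ser473 was read by HTRF as 665/615 ratio ×10^4.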
12-LOX inh: inhibitors of human 12S-lipoxygenase ALOX12. P18054. purified 12hLO, xylenol orange hydroperoxide absorbance. Potency, µM (titrated, usually from 108 µM), without a hit: top-dose activity change, negative = inhibition, most hits filed as inhibitors. 1.1% of 580,000 active; also: potency is read from the fitted curve at half-maximal effect; % is scaled to controls: 0 for no effect and ±100 for the full control effect
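Purified human 12hLO at 150 nM in 25 mM Hepes, 0.01% Triton X-100, pH 7.0, preincubated 15 min at room temperature with compound. Reaction started with 40 uM arachidonic acid, 30 min at room temperature. Hydroperoxide measured by Fe-xylenol orange, 573/405 nm absorbance ratio.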
* = called active by the depositor; i = inactive; u = inconclusive; x = no result shown. In the library only some 1.4% were active in any assay of this set; here they are far more common. Unless noted, calls follow the shape of the dose curve; as a rule, active = well fitted curve in the direction sought with a large enough effect; inconclusive = small, poorly fitted or top-dose-only effect, or another doubt; inactive = no such curve, though single readings can be large; an effect the other way counts as inactive or inconclusive.

SMILES | TSG101-PTAP inh | S-ASM inh | Vif-A3F inh | Vif-APOBEC3G blk | pAkt inh | 12-LOX inh
Oc1ccc(-c2csc(-c3ccccc3)n2)cc1O | -2% | -11% | -17% | u | i | 7.1µM*
COc1ccc(/C=C/c2nc3cc(C)ccc3s2)cc1OC | x | x | x | x | x | -1%
Cc1cc(NS(=O)(=O)c2ccc(NC(=S)NC(=O)c3ccccc3)cc2)no1 | -3% | -4% | -2% | -8% | i | 16µM*
CN(C)C[C@@H]1CN(Cc2cccnc2)C[C@H]1NC(=O)C1(c2ccccc2)CC1 | x | x | x | x | x | 32%
Cc1ccc(/C=C2\SC(N3CCCC3)=NC2=O)cc1 | x | x | x | x | x | -17%
CCCc1noc(-c2ccn3c(CNC(=O)Cc4ccccc4Cl)nnc3c2)n1 | x | x | x | x | x | 45µM*
Cc1ccc(C(C)NC(=O)Nc2cccc(Cl)c2)c(C)c1 (stereo unspecified) | x | x | x | x | x | 18%
Clc1ccc(-c2csc(NNC3=NCCCCC3)n2)cc1 | -5% | 0% | -5% | -1% | -111%* | u
Cc1ccc(C(=O)N2CCC(c3nn(-c4ccc(Cl)cc4)c(=O)[nH]3)CC2)cc1 | x | x | x | x | x | 25µM*
CN(C)c1ccc(C=Nc2ccc(Nc3ccccc3)cc2)cc1 | x | x | x | x | x | 7.9µM*
CC(=O)NC(O)C(=O)c1ccccc1 (stereo unspecified) | -3% | 2% | 2% | -5% | -109%* | -30%
Cc1ccc(NC(=O)C2=Cc3sc4c(c3CS2)CCCC4)cc1C | x | x | x | x | x | 7.1µM*
C(=N\Nc1nc(N2CCOCC2)nc(N2CCOCC2)n1)/c1ccncc1 | 0% | 2% | 7% | 1% | i | -4%
COC(=O)c1ccc(COC(=O)c2cc(-c3ccco3)nc3ccccc23)cc1 | x | x | x | x | x | 7.1µM*
COc1ccc(CN2CCCN(C(=O)c3cn(C)nc3-c3ccc4c(c3)OCCCO4)CC2)cc1 | x | x | x | x | x | 4%
CCOc1cc(/C=C/c2nc3ccccc3s2)ccc1O | x | x | x | x | x | 40µM*
Cc1cccc(NC(=O)CSc2nnc(Cc3ccccc3)n2-n2cccc2)c1 | x | x | x | x | x | -16%
COc1cccc(CNC(=O)N2CCN(Cc3ccc(Cl)s3)CC2)c1 | x | x | x | x | x | 13%
c1ccc2sc(-c3ccc4c(c3)OCO4)nc2c1 | -10% | 0% | 5% | 0% | -112%* | x
Cc1cccc(-c2nc(CS(=O)CC(=O)NCCN(Cc3ccccc3)C(C)C)c(C)o2)c1 (stereo unspecified) | x | x | x | x | x | 10%
Clc1sc(C=Nc2cccc3ccccc23)c(Cl)c1Cl | x | x | x | x | x | 7%
Cc1cc(Nc2cc(C)on2)n2ncnc2n1 | -1% | 1% | 6% | -2% | i | 1.3µM*
COCCNc1ncnc2ccc(-c3ccccc3C(F)(F)F)cc12 | x | x | x | x | x | 20µM*
COc1ccc2c(c1)C(n1c(C)ccc1C)C(=O)N2C (stereo unspecified) | x | x | x | x | x | 11µM*
CCC(COC(=O)Nc1cccc(C)c1C)NC(=O)OCC(C)C (stereo unspecified) | x | 1% | -7% | 3% | i | -21%
SMILES | TSG101-PTAP inh | S-ASM inh | Vif-A3F inh | Vif-APOBEC3G blk | pAkt inh | 12-LOX inh
CN(C)CCSc1nnc2sc3ccccc3n12 | -2% | 2% | 10% | 2% | -106%* | -3%
N#C/C(=C/c1ccc(N2CCOCC2)o1)C(=O)NC1CCCCC1 | u | -26% | 22µM* | 11µM* | i | -30%
CCCNCc1cc(Cl)c(OCC)c(Cl)c1 | -6% | 2% | -3% | 3% | i | 0%
O=C1C=C(C2CCCCC2)C(=O)c2ccccc21 | 0% | -5% | 5% | -15% | i | 45µM*
COc1ccc2c(c1)C(C)=CC(C)(C)N2C(=O)Nc1cccc(Cl)c1 | x | x | x | x | x | 40µM*
Cn1c(-c2cccc(Br)c2)cnc1NCc1cccc(F)c1 | x | x | -3% | u | x | 11µM*
Cc1ccc(Cl)cc1N1CCN(CC(O)COCc2ccco2)CC1 (stereo unspecified) | 0% | 2% | -8% | -2% | i | 10µM*
O=C(NC(=S)NNC(=O)c1ccco1)c1ccc(Br)cc1 | -9% | -1% | 1% | 2% | x | 28µM*
COc1ccc(-c2cc(N3CCCN(C(=O)c4ccc5[nH]ccc5c4)CC3)n[nH]2)cc1 | x | x | x | x | x | -6%
CC(=O)Nc1ccc2c(O)cc(S(=O)(=O)O)cc2c1 | -8% | 14% | -23% | 0% | i | u
O=C(N/N=C/c1ccc([N+](=O)[O-])s1)C1CCCCC1 | x | x | x | x | x | -6%
COc1ccc(OC)c2c(/C=C/c3c[nH]c4ccccc34)ccnc12 | x | x | x | -8% | x | x
Cc1cccc(NC(=O)CNC(=O)CCc2nc3sc4c(c3c(=O)[nH]2)CCCC4)c1C | 4% | x | -2% | 0% | i | 10µM*
COC(=O)C1=C(C(=O)OC)C(c2ccccc2O)c2sc(=O)[nH]c2S1 (stereo unspecified) | -2% | 38% | -17% | -7% | i | 45µM*
COc1ccc(S(=O)(=O)N2CCN(CCNC(=O)COc3ccc(C(C)C)cc3)CC2)cc1 | x | x | x | x | x | 35µM*
COC(=O)[C@H](CC(C)C)N(Cc1cn(CC2CCCCC2)nn1)S(=O)(=O)c1ccc(F)cc1Br | x | x | x | x | x | 10µM*
CN(C)CCNC(=O)C1CCN(Cc2cc3ccccc3n2Cc2ccccc2)CC1 | x | x | u | -4% | x | -30%
C#CCOc1c(Br)cc(/C=C2/C(=O)ON=C2C)cc1OC | -2% | -2% | -5% | 3% | i | 5µM*
Cc1ccc(C(=O)O/N=C/c2c(Cl)n(C)c3ccccc23)cc1 | 0% | -2% | 7% | -1% | -105%* | 0%
C/C(=N\Nc1nc2ccccc2s1)c1cccs1 | -6% | -15% | 6% | -7% | i | u
O=S(=O)(NCC1(c2ccccc2)CC1)c1cc(F)ccc1F | x | x | x | x | x | -21%
Nc1nc(NCCO)nc(N2CCCCCC2)c1[N+](=O)[O-] | -3% | -7% | -13% | 3% | i | 6%
